Records with an inconclusive call do not appear. Where a call stands in place of a potency, no number is given. Calls of active or inactive are those of the source. The call rests on the fitted dose curve; in most records, active means well fitted activation curve with a large enough effect in the repeat runs; inconclusive means weak or mixed curves; inactive means flat fitted curve, though single readings scatter.
assay: A CellTox Green Cytotoxicity Assay to monitor cytotoxicity in HEK293 cells - 8 hour (AID 1224884); conditions: CellTox Green fluorescence; series mostly up to 76.8 µM; further: nearly all actives have a fitted effect of over 35% in size
Text: National Center for Advancing Translational Sciences [NCATS]
NIH Chemical Genomics Center [NCGC]
U.S. Environmental Protection Agency [EPA]
National Institutes of Environmental Health Sciences [NIEHS]
National Toxicology Program [NTP]
Cell-based models are critical for drug discovery. Determining the natural cytotoxic effects resulting from test compounds is an essential research activity. A CellTox Green Cytotoxicity Assay to monitor cytotoxicity in real time of continues cell culture during 40 hours of the compound treatment was used to screen Tox21 10K library compounds in Hek293 cells. CellTox Green Cytotoxicity Assay is a nonlytic, homogeneous, biofluorescent method to measure cytotoxicity in cell culture after experimental manipulation. The assay system uses a proprietary asymmetric cyanine dye that is excluded from viable cells but preferentially stains the dead cell's DNA. […] Viable cells produce no appreciable increases in fluorescence. Therefore, the fluorescence signal produced by the binding interaction with dead cell DNA is proportional to cytotoxicity.
The mixture of Hek293 cell suspension and reagents were dispensed at 600cells/6 ul/well in 1536-well tissue culture treated black solid bottom plates using a Multidrop dispenser. After the assay plates were incubated at a 37 C/5% CO2 incubator for 5 hours, 23 nL of compounds dissolved in DMSO, positive and negative controls was transferred to the assay plate by a pintool work station. The plates were incubated at 37 C for 40 hours. The fluorescence intensity were measured at 0h, 8h, 16h, 24h, 32h and 40h time points using ViewLux plate reader during compound treatment.
Potency means the concentration at half of the fitted maximal effect.

| SMILES | Potency | cytotoxicity increase |
| --- | --- | --- |
| CNCCC(Oc1ccccc1OC)c1ccccc1 (stereo not given) | inactive |  |
| CCCCNc1cc(C(=O)O)cc(S(N)(=O)=O)c1Oc1ccccc1 | inactive |  |
| CCCCCOc1ccc(C2SC(=O)NC2=O)cc1OCC (stereo not given) | inactive |  |
| CC(C)CC(=O)OCc1ccccc1 | inactive |  |
| CCCCc1ccc2nc(NC(=O)OC)[nH]c2c1 | inactive |  |
| CCC/C=C/CO | inactive |  |
| NCCCN1CCN(CCCN)CC1 | inactive |  |
| CCOC(=O)[C@H](CCc1ccccc1)N[C@@H](C)C(=O)N1Cc2cc(OC)c(OC)cc2C[C@H]1C(=O)O | inactive |  |
| CS(=O)(=O)c1ccc([C@@H](O)[C@@H](CF)NC(=O)C(Cl)Cl)cc1 | inactive |  |
| CC1=C(O)C(=O)OC1C (stereo not given) | inactive |  |
| C[C@@H]1CN(c2c(F)c(F)c3c(=O)c(C(=O)O)cn(C4CC4)c3c2F)C[C@H](C)N1 |  | -0.256% [at 15.8 µM] (inactive) |
| O=C(Cl)c1cccc([N+](=O)[O-])c1 | inactive |  |
| CC1(C)S[C@@H]2[C@H](NC(=O)C(C(=O)O)c3ccccc3)C(=O)N2[C@H]1C(=O)O (stereo not given in full) | inactive |  |
| CN(CC1(C)CCCO1)S(=O)(=O)c1ccc(Cl)c(S(N)(=O)=O)c1 (stereo not given) | inactive |  |
| COc1cc2c(cc1N)oc1ccccc12 | inactive |  |
| Cc1cc(S(=O)(=O)O)c(N)cc1Cl | inactive |  |
| CCOC(=O)CS | inactive |  |
| CCCCCCCCCC#N | inactive |  |
| COc1ccccc1N1CCN(CCCNc2cc(=O)n(C)c(=O)n2C)CC1 | inactive |  |
| OCc1ccccc1O | inactive |  |

| SMILES | Potency | cytotoxicity increase |
| --- | --- | --- |
| CC(=O)Oc1cc(C(C)C)c(OCCN(C)C)cc1C | inactive |  |
| CCNCCO | inactive |  |
| O=C(O[C@@H](C(=O)O)[C@@H](OC(=O)c1ccccc1)C(=O)O)c1ccccc1 | inactive |  |
| CCCCOc1cc(C(=O)NCCN(CC)CC)c2ccccc2n1 | inactive |  |
| C/C(=N\O)[C@@H](C)NCC(C)(C)CN[C@H](C)/C(C)=N/O | inactive |  |
| C=CCc1cc(OC)c(O)c(C(=O)NCCO)c1 | inactive |  |
| CN1CCC[C@@H]1Cc1c[nH]c2ccc(CCS(=O)(=O)c3ccccc3)cc12 | inactive |  |
| O=C1CCCCCCCCCCC(=O)OCCO1 | inactive |  |
| CCCCNCCCC | inactive |  |
| CC(C)NCC(O)COc1ccc(CCOCC2CC2)cc1 (stereo not given) | inactive |  |
| CC/C=C\CCOC(=O)C(C)C | inactive |  |
| CN(C)C(=O)NC1(c2ccccc2)CCN(CCC[C@]2(c3ccc(Cl)c(Cl)c3)CCCN(C(=O)c3ccccc3)C2)CC1 |  | -1.4% [at 15.8 µM] (inactive) |
| O=C1CCC(C2CCCCC2)CC1 | 43.6 µM (active) |  |
| CC(C)OC(C)C | inactive |  |
| COc1ccccc1OCC(O)COC(N)=O (stereo not given) | inactive |  |
| O=C(O)c1cccc(Cl)c1Cl | inactive |  |
| Cc1cc2c(s1)Nc1ccccc1N=C2N1CCN(C)CC1 | inactive |  |
| CCCC1CCC(=O)O1 (stereo not given) | inactive |  |
| C[C@]12C(=O)OC(=O)[C@H]1[C@H]1C=C[C@@H]2C1 | inactive |  |
| FC(F)(F)c1ccccc1 | inactive |  |

Source: PubChem BioAssay (Tox21)
